Screens deposited in PubChem BioAssay by National Center for Advancing Translational Sciences (NCATS).
KDM5B inh – blocks human KDM5B histone demethylase activity; Q9UGL1; KDM5B demethylase, FDH-coupled NADH fluorescence (FDH is formaldehyde dehydrogenase); Potency, µM (top dose mostly 57.7 µM), most hits filed as inhibitors; 220,000 compounds, 2.6% hits; also: potency is read from the fitted curve at half-maximal effect; 0% is about no effect; nearly all actives have a fitted effect of over 70% in size
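Here, H3K4me3 peptide (12.5 µM in substrate mix) is demethylated by KDM5BΔAP, 200 nM final, after 10 min compound exposure. Formaldehyde product is coupled through FDH (0.25 U/mL in mix) to NADH fluorescence; 30-min ΔRFU feeds dose-response curves.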
IP6K1 inh – inhibitors of human IP6K1 | IP6K1 kinase, ADP-Glo luminescence, 2 h; stronger effect = lower value | 140,000 compounds, 0.81% hits | activity change, % (series mostly up to about 58 µM); in the data active = activity change below about -25%; also: % is scaled to controls: 0 for no effect and ±100 for the full control effect
Target sequence (Q92551 whole entry, looked up): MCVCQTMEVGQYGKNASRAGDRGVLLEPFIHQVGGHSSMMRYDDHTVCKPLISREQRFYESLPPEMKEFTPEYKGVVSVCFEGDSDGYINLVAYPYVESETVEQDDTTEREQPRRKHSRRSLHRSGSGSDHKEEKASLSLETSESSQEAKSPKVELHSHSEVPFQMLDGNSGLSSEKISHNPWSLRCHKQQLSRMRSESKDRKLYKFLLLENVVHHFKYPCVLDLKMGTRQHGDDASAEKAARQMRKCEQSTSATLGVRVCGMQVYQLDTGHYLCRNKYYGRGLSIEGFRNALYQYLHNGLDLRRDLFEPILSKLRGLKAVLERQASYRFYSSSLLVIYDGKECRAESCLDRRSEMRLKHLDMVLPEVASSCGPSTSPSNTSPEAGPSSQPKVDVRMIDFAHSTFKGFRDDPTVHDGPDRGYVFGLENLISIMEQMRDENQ
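ADP-Glo luminescence measures ADP made by human IP6K1 during a 2 h RT reaction with ATP/IP6 (mix at 1.3 mM/130 uM); top library doses 57.5 and 19.1 uM final.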
HEK293 viab – reduces viability of HEK-293 SNCA reporter cells; HEK-293-SNCA-luc viability, GF-AFC fluorescence, 24 h; Potency, µM (titrated, usually from 57.1 µM), for inactives: at the highest dose activity change, negative = cytotoxicity, hits mostly cytotoxic; 150,000 compounds, 0.12% hits; AID 1671193;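 also: potency is read from the fitted curve at half-maximal effect; 0% = DMSO-treated cells and -100% = medium-only wells without cells; nearly all actives have a fitted effect of over 30% in size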
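HEK-293-SNCA-luc cells (1500/well) plated 24 h, then exposed 24 h to a dilution series; GF-AFC added 30 min at 37C, fluorescence 405/540 nm; normalised to medium-only and DMSO wells, Hill fit.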
SNCA expr inhib – inhibitors of alpha-synuclein (SNCA) gene expression. HEK-293 SNCA-luciferase knock-in, luminescence, 24 h. Potency, µM (doses to about 57.2 µM), for inactives: top-dose activity change, negative = inhibition, actives largely listed as inhibitors. 140,000 compounds, 0.17% hits;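 also: potency is read from the fitted curve at half-maximal effect; plate controls were DMSO cells for no effect and cell-free wells for full effect; nearly all actives have a fitted effect of over 45% in size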
IP6K1 inh cnf – confirmation of human IP6K1 inhibitors; shares compounds with IP6K1 inh; recombinant IP6K1 kinase, ADP-Glo luminescence, 2 h; Potency, µM (highest dose often 49 µM), without a hit: at the top dose activity change, negative = inhibition, actives largely listed as inhibitors; 1,200 compounds, 13% hits; AID 1645852; also: potency is read from the fitted curve at half-maximal effect; % is scaled to controls: 0 for no effect and ±100 for the full control effect; nearly all actives have a fitted effect of over 65% in size
An asterisk follows results filed as active; i = inactive; ? = inconclusive; . = no result given; [ ] = another dose, or the depositor's remark. Rows were chosen to be rich in hits. Some 2.8% of all compounds tested hit in one or more screens of this group. Unless noted, calls follow the shape of the dose curve; as a rule, active = well fitted curve in the direction sought with a large enough effect; inconclusive = small, poorly fitted or top-dose-only effect, or another doubt; inactive = no such curve, though single readings can be large; an effect the other way counts as inactive or inconclusive.

SMILES	KDM5B inh	IP6K1 inh	HEK293 viab	SNCA expr inhib	IP6K1 inh cnf
Cn1cnc2cc(-c3ccc(F)cc3)cc(C(=O)NCCc3cnc[nH]3)c21	?	-31*	-2%[87.6 µM]	-28%[87.6 µM]	?
CCOc1ccc(-c2cc(C(=O)Nc3ccc(NC(C)=O)cc3)no2)cc1	?	-27*	12%	14%	-5%
Cc1cccc(Nc2c3c(nc4nncn24)CCC3)c1C	i	-27*	-9%	48%	-3%
CCN1CC2(CCN(C(=O)c3cccc(Cn4cccn4)c3)CC2)OC1=O	i	-4	16%	-15%	.
CCn1cc(CN2CCCC(COc3ccccc3C(=O)N3CCCC3)C2)c2ccccc21 (configuration not stated)	i	-13	?	-4%	.
CC1(C)[C@H]2CC[C@@H](CNC(=O)c3cccc(Br)c3)[C@@H]1C2	i	0	-15%[87.6 µM]	-7%[87.6 µM]	.
O=C(c1ccccc1F)N1CCN(C(=O)c2nc3cccnc3n(C3CC3)c2=O)CC1	.	8	5%	11%	.
COc1ccc(Cl)cc1NC(=O)Cn1nc2c(cc1=O)CCCCC2	i	11	-2%	1%	.
CN1CCN(c2cc(=O)c3ccnc(-c4ccc(Cl)cc4)c3o2)CC1	35µM*	-32*	-5%[87.6 µM]	6%[87.6 µM]	?
COCC1CN(C2CCC2)CC12CCN(C(=O)COc1ccccc1)CC2 (configuration not stated)	?	8	-8%	3%	.
O=C(CCS(=O)(=O)c1ccccc1)N(Cc1cccnc1)c1nc2ccc(F)cc2s1	?	-26*	-6%	42%	-12%
COc1ccccc1N1CCN(C(=O)c2noc(-c3ccc(C)cc3)n2)CC1	i	-11	-1%	-18%	.
COc1cccc(CNc2ncc(-c3ccc(Br)cc3)n2C)c1	?	-35*	-8%	29%	?
O=C(NCCc1ccc(F)cc1)C1CCCC1	i	.	.	.	.
Cc1cc(-c2ccc(C)c(S(=O)(=O)N3CCC(C)CC3)c2)on1	?	-26*	-5%	-9%	-17%
COc1ccc(N2C(=O)C3(CCCCC3)C2C(=O)NCCCN2CCCC2)cc1 (configuration not stated)	i	-10	-9%	-21%	.
Cc1nonc1Cc1nc(C2CCOCC2)nn1CC1COCCO1 (configuration not stated)	i	8	-6%	-11%	.
COc1cc(NC(=O)Cn2cnc3c(sc4ncccc43)c2=O)cc(OC)c1OC	i	.	.	.	.
Cc1cccc(C)c1OCc1cc(=O)n2c(-c3ccccc3)csc2n1	i	-11	6%	-4%	.
COC(=O)c1c(NC(=O)COc2ccc(OC)cc2)sc2c1CCC(C)C2 (configuration not stated)	?	-38*	?	?	-12%
CCCNC(=O)N1CCC(O)(c2csc(CN3CCN(C)CC3)n2)CC1	i	17	17%[87.6 µM]	-2%[87.6 µM]	.
CCn1cc(-c2ccc(C)cc2)cc1C(=O)N1CCC(C)CC1	i	-30*	-7%	-15%	?
CCOC(=O)c1cnc2c(C)cc(C)cc2c1Nc1cccc(O)c1	i	.	.	.	.
CCOc1ccc(-c2cnc(NCc3ccc(OC)cc3OC)n2C)cc1	?	-25*	-6%	-5%	-12%
Cc1ncoc1C(=O)N1CCC(C2CCN(S(C)(=O)=O)CC2)C1 (configuration not stated)	i	-7	-2%[12.5 µM]	44%	.
SMILES	KDM5B inh	IP6K1 inh	HEK293 viab	SNCA expr inhib	IP6K1 inh cnf
CC(=O)N1CCN(c2ccnc(-c3nnc(C)n3-c3ccccc3)c2)CC1	35µM*	6	10%[87.6 µM]	33%[87.6 µM]	.
c1ccc(C2=Nn3c(nnc3-c3ccncc3)SC2)cc1	.	.	.	.	18%
O=C(Nc1ccncc1)c1ccnc(-c2nnc3ccc(N4CCOCC4)nn23)c1	i	-12	-10%[87.6 µM]	-15%[87.6 µM]	.
CCOC(=O)c1cnc2c(C)cc(C)cc2c1Nc1cccc(C(=O)O)c1	i	-26*	-11%	40%	?
CCCSCCCNC(=O)C1CCN(c2nc3ccccc3nc2C(F)(F)F)CC1	i	-29*	-1%	1%	-9%
CCS(=O)(=O)N1CC(=O)N(c2ccc(Cl)cc2)C(C)(C(=O)NC2CCCCCC2)C1 (configuration not stated)	i	-34*	-21%	20%	3%
COc1cc(OC)cc(C(=O)Nc2cc(-c3nc4ccccc4[nH]3)ccc2C)c1	?	-25*	?	-9%	14%
CC(NC(=O)Cc1c(F)cccc1Cl)C(=O)N1CCN(c2ccccn2)CC1 (configuration not stated)	?	-1	-13%	5%	.
O=c1cc(C2=CCOCC2)oc2c(-c3cccc4[nH]ccc34)nccc12	?	-25*	?	-29%[87.6 µM]	?
COc1cncc(Nc2cnc3ccc(-c4ccccc4)nn23)c1	?	-36*	7%[87.6 µM]	46%[87.6 µM]	?
CC(=O)Nc1ccc(-c2c(C3CC3)nn(-c3cccc(C)c3)c2OC(C)=O)cc1	?	21	?	-14%	.
CCOC(=O)c1cccc(NC(=O)N2Cc3ccccc3Oc3ncccc32)c1	?	-33*	?	-9%	-21%
Cc1noc(C)c1-c1cnc(Nc2ccc(F)cc2)c2c1CCO2	?	-11	3%[87.6 µM]	41%[87.6 µM]	.
COc1cc(C(=O)NCc2nc3ccccc3n2C)cc(OC)c1OC	i	.	.	.	.
Cc1ccc(NC(=O)c2cc(S(=O)(=O)N3CCCc4ccccc43)ccc2F)cc1F	i	-29*	-1%	-19%	-9%
Cc1nc(CN2C[C@H](C(=O)NCCOc3ccccc3)C[C@@H]2c2ccc(F)cc2)cs1	?	-3	-29%[87.6 µM]	-29%[87.6 µM]	.
Cc1ccc(O)c(N=Nc2ccccc2)n1	.	.	-2%	?	7.3µM*
Cc1ccc(NC(=O)Cc2nc(CSc3nncn3-c3ccc(C)cc3C)cs2)cc1	i	.	.	.	.
O=C(c1ccc(F)cc1)N1CCCC(C(=O)N2CCC(c3nc4ncccc4[nH]3)C2)C1 (configuration not stated)	.	12	4%	1%	.
COc1ccc(NS(=O)(=O)c2ccc3nc(-c4ccccc4)[nH]c3c2)cc1	i	-31*	-19%	-30%	-17%
O=C(C1CC1)N1CCCC(c2nn(-c3ccccn3)c(=O)[nH]2)C1 (configuration not stated)	.	-2	13%[87.6 µM]	25%[87.6 µM]	.
CCCCc1ccc(NC(=O)CN2C(=O)NC(c3ccc(C)cc3)C3=C2COC3=O)cc1 (configuration not stated)	i	0	0%	-30%	.
Cc1ccc(NCc2cccn2-c2nnc(N3CCC(C(=O)NCCc4ccc(Cl)cc4)CC3)s2)cc1	i	-25*	-8%	?	37%
COC(=O)CNC(=O)C1CCCN1c1nc2ncccc2o1 (configuration not stated)	?	-11	4%[87.6 µM]	1%[87.6 µM]	.
C#CCNC(=O)c1cc(-c2ccc(OC)cc2)nc2c1cnn2C	.	-10	.	.	.
Cc1ccc(C2c3c(oc4ccccc4c3=O)C(=O)N2c2nnc(C)s2)cc1 (configuration not stated)	i	17	-9%	-1%	.
Cc1cc(C(=O)CN2CCN(Cc3ccc(C#N)cc3)CC2)c(C)n1Cc1cccs1	i	.	.	.	.
